Assay results from PubChem BioAssay (EPA / NIEHS).
Records with an inconclusive call do not appear. Calls of active or inactive are those of the source. The calls were made as follows, unless noted: active = hit-call score of the fitted dose curve at least 0.9, where 1 is the maximum; inactive = score below 0.9.

Experiments:
[1] = ACEA_ER_80hr: ACEA Biosciences xCELLigence Real-Time Cell Analysis on Estrogen Receptor Agonism for Proliferation (AID 2282667; active = hit-call score of the fitted dose curve at least 0.9, where 1 is the maximum); details: T47D proliferation, impedance (xCELLigence), 80 h
Procedure, shortened: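 Cell-growth kinetics were measured by impedance in T47D cells treated continuously with compound (top 100 uM final, 1:4 steps, 8 points). Activity at 80 h was scored as signal gain over the DMSO baseline.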

[2] = ATG_CRE_CIS: Attagene CIS-FACTORIAL HepG2 Assay for human cAMP Responsive Element (CRE) binding protein 3 (AID 2282926); details: HepG2 CRE cis-reporter, Attagene multiplexed mRNA; actives raise or lower the signal
Procedure, shortened: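 Cells carrying cis-regulated reporter constructs respond through their own endogenous factors. After 24 h treatment, RNA is reverse-transcribed, amplified, labelled and sized by capillary electrophoresis; up- and down-regulation are both scored against vehicle.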

[3] = molecular target: CCAAT/enhancer-binding protein beta (Homo sapiens) (UniProt P17676); experiment: ATG_C_EBP_CIS: Attagene CIS-FACTORIAL HepG2 Assay for human CCAAT/Enhancer Binding Protein (C/EBP) beta (AID 2282927); details: HepG2 Attagene cis-factorial transcription factor reporter; actives raise or lower the signal
Procedure, shortened: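 Changes in reporter mRNA, rather than exogenous chimeric receptor activity, reflect native C/EBP signalling in transfected HepG2 cells dosed for 24 h; transcripts are detected by RT-PCR and capillary electrophoresis.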

[4] = ATG_CMV_CIS: Attagene CIS-FACTORIAL HepG2 Assay for human CMV (Internal Marker) (AID 2282928); details: HepG2 CMV promoter reporter, transcription factor profiling; actives raise or lower the signal;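 also: endpoint acts as a background internal control marker rather than a target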
Procedure, shortened: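 Fluorescence intensity of RT-PCR-derived reporter fragments, resolved by capillary electrophoresis, gives the signal. HepG2 liver cells bearing transfected cis-element reporters were treated 24 h; activity in either direction was fit relative to DMSO-treated controls.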

[5] = ATG_DR4_LXR_CIS: Attagene CIS-FACTORIAL HepG2 Assay for human Liver X Receptor (LXR), DR4 submotif (AID 2282929); details: HepG2 Attagene DR4 cis-reporter, mRNA transcription; actives raise or lower the signal
Procedure, shortened: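 Total RNA from 24 h-treated, MRTU-transfected HepG2 cells underwent reverse transcription, PCR, fluorescent primer extension and restriction digestion before capillary electrophoresis. Both increases and decreases in reporter signal were fitted against DMSO.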

[6] = molecular target: Aryl hydrocarbon receptor (Homo sapiens) (UniProt P35869); experiment: ATG_Ahr_CIS: Attagene CIS-FACTORIAL HepG2 Assay for human Aryl Hydrocarbon Receptor (Ahr) (AID 2282930); details: HepG2 AhR cis-factorial reporter transcription; actives raise or lower the signal
Procedure, shortened: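 HepG2, transient MRTU (cis) transfection, 24 h exposure. RNA → cDNA → PCR → 6-FAM primer extension → HpaI 2 h 37 C → CE. Fit: bidirectional, DMSO baseline.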

[7] = ATG_AP_1_CIS: Attagene CIS-FACTORIAL HepG2 Assay for human Activator Protein 1 (AP-1) (AID 2282931); details: HepG2 Attagene cis-factorial AP-1 reporter mRNA; actives raise or lower the signal
Procedure, shortened: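 HepG2, transient cis-reporter transfection; 24 h; readout RT-PCR/CE fluorescence; DMSO baseline, gain and loss fitted.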

[8] = ATG_BRE_CIS: Attagene CIS-FACTORIAL HepG2 Assay for human Bone Morphogenetic Protein (BMP) Response Element (BRE) (AID 2282933); details: HepG2 BMP response element reporter, Attagene transcription factor profiling; actives raise or lower the signal
Procedure, shortened: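 Gain- or loss-of-signal was derived by bidirectional fitting against DMSO controls. The signal came from reporter mRNA, measured by RT-PCR and capillary electrophoresis, in HepG2 cells transiently carrying multiple reporter units and dosed for 24 h.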

[9] = molecular target: Retinoic acid receptor alpha (Homo sapiens) (UniProt P10276); experiment: ATG_DR5_RAR_CIS: Attagene CIS-FACTORIAL HepG2 Assay for human Retinoic Acid Receptor Alpha (RARE), DR5 submotif (AID 2282934); details: HepG2 Attagene cis-factorial RARE DR5 reporter, mRNA; actives raise or lower the signal;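 as to AC50: reporter responds to endogenous RAR alpha beta and gamma in HepG2 not RARA alone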
Procedure, shortened: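 HepG2, transient cis-reporter transfection, 24 h exposure. mRNA readout: RT-PCR, FAM label, HpaI cut, capillary electrophoresis. DMSO baseline, gain/loss fitting.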

[10] = molecular target: Transcription factor E2F1 (Homo sapiens) (UniProt Q01094); experiment: ATG_E2F_CIS: Attagene CIS-FACTORIAL HepG2 Assay for human E2F Transcription Factor 1 (AID 2282935); details: HepG2 Attagene cis-reporter, E2F reporter RNA transcripts; actives raise or lower the signal
Procedure, shortened: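 Gain or loss of reporter transcript, fitted against DMSO, reflects E2F1-driven transcription. Transiently transfected HepG2 dosed 24 h before RNA isolation. Quantified by fluorescent RT-PCR products separated by capillary electrophoresis.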

[11] = ATG_E_Box_CIS: Attagene CIS-FACTORIAL HepG2 Assay for human Enhancer Box (E-box) (AID 2282936); details: HepG2 E-box cis-reporter transcription, actives raise or lower the signal
Procedure, shortened: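 E-box-driven reporter transcripts measured in transiently transfected HepG2 after 24 h exposure: RNA reverse-transcribed, PCR-amplified, fluorescently labelled, digested and resolved by capillary electrophoresis. Gain or loss relative to DMSO.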

[12] = ATG_M_61_CIS: Attagene CIS-FACTORIAL HepG2 Assay for M61 Transcription Factor (Internal Marker) (AID 2282937); details: HepG2 Attagene CIS-FACTORIAL M61 internal marker reporter; actives raise or lower the signal
Procedure, shortened: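 Transfect HepG2 with MRTUs; dose 24 h; isolate RNA; reverse-transcribe with DNase I treatment; PCR-amplify, FAM-label and cut with HpaI for 2 h at 37 C; resolve by CE. Bidirectional fitting against DMSO.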

[13] = ATG_EGR_CIS: Attagene CIS-FACTORIAL HepG2 Assay for human Early Growth Response 1 (EGR1) (AID 2282938); details: HepG2 Attagene CIS-FACTORIAL EGR reporter mRNA; actives raise or lower the signal
Procedure, shortened: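 After a 24 h treatment of transiently transfected HepG2 cells, total RNA was reverse-transcribed and reporter sequences PCR-amplified, labelled and run on capillary electrophoresis. Reporters sit under cis-regulatory promoters sensing endogenous factors.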

[14] = ATG_M_19_CIS: Attagene CIS-FACTORIAL HepG2 Assay for M19 Transcription Factor (Internal Marker) (AID 2282939); details: HepG2 Attagene CIS-FACTORIAL M19 internal marker reporter; actives raise or lower the signal
Procedure, shortened: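 Following a 24 h exposure, RNA from transfected HepG2 cells was reverse-transcribed, PCR-amplified with reporter-specific primers, end-labelled with 6-FAM and HpaI-digested before capillary separation. Values represent gain or loss versus DMSO.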

[15] = ATG_ERE_CIS: Attagene CIS-FACTORIAL HepG2 Assay for Estrogen Response Element (ERE) (AID 2282940); details: HepG2 ERE cis-reporter, Attagene RNA transcript; actives raise or lower the signal
Procedure, shortened: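 HepG2, transient cis-reporter units, 24 h exposure. RNA isolated, oligo(dT) RT, reporter-specific PCR, FAM extension, HpaI cut, CE detection. Gain/loss-of-signal vs DMSO.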

[16] = ATG_Ets_CIS: Attagene CIS-FACTORIAL HepG2 Assay for human Erythroblast Transformation Specific (ETS) (AID 2282941); details: HepG2 ETS cis-reporter transcription, actives raise or lower the signal
Procedure, shortened: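 Multiplexed reporter transcript profiling: HepG2, 24 h treatment, total RNA to cDNA, PCR, 6-FAM labelling, HpaI cut, capillary electrophoresis. Gain- or loss-of-signal fitted against DMSO.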

[17] = molecular target: Hepatocyte nuclear factor 3-beta (Homo sapiens) (UniProt Q9Y261); experiment: ATG_FoxA2_CIS: Attagene CIS-FACTORIAL HepG2 Assay for human Forkhead box A2 (FOXA2) (AID 2282942); details: HepG2 cis-reporter transcription factor activity, 24 h; actives raise or lower the signal
Procedure, shortened: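 24 h dosing of HepG2 bearing cis-reporter constructs; mRNA readout by RT-PCR/CE fluorescence; bidirectional fit, DMSO baseline.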

[18] = ATG_FoxO_CIS: Attagene CIS-FACTORIAL HepG2 Assay for human Forkhead box O (FoxO) (AID 2282943); details: HepG2 Attagene cis-reporter, FoxO element, mRNA; actives raise or lower the signal
Procedure, shortened: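 Human hepatoma HepG2 cells carry transiently introduced reporter transcription units controlled by cis promoter elements. Chemical treatment lasted 24 h, and mRNA signal was compared with DMSO.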

[19] = ATG_GATA_CIS: Attagene CIS-FACTORIAL HepG2 Assay for human GATA Binding Protein (AID 2282944); details: HepG2 GATA cis-element reporter, Attagene multiplex mRNA; actives raise or lower the signal
Procedure, shortened: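 DMSO serves as negative control and baseline for bidirectional fitting of reporter mRNA changes. HepG2 cells bearing transiently transfected cis-promoter reporters were exposed 24 h; transcripts detected via RT-PCR and capillary electrophoresis.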

[20] = ATG_AP_2_CIS: Attagene CIS-FACTORIAL HepG2 Assay for human Activator Protein 2 (AP-2) (AID 2282932); details: HepG2 AP-2 cis-reporter, Attagene transcription factor profiling; actives raise or lower the signal
Procedure, shortened: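 Endogenous transcription factor activity is reported through transfected multiplex reporter constructs in HepG2, after 24 h of compound exposure. Transcripts were quantified by RT-PCR and capillary electrophoresis of fluorescent fragments. Bidirectional fit against DMSO.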

Sequence of Retinoic acid receptor alpha (Homo sapiens) (P10276 whole entry, looked up): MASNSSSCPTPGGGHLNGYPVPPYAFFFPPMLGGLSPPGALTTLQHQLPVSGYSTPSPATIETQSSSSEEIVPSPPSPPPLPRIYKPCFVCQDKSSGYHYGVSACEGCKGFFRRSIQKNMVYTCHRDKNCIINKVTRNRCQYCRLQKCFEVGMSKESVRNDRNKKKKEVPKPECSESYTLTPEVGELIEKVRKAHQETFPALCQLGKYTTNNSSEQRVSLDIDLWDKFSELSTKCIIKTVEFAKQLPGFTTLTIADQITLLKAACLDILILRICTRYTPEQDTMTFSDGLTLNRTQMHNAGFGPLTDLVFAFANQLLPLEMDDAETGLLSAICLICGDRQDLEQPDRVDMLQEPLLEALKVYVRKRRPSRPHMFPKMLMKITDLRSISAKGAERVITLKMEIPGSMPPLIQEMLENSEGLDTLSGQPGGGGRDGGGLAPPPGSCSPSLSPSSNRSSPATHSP
Sequence of CCAAT/enhancer-binding protein beta (Homo sapiens) (P17676 whole entry, looked up): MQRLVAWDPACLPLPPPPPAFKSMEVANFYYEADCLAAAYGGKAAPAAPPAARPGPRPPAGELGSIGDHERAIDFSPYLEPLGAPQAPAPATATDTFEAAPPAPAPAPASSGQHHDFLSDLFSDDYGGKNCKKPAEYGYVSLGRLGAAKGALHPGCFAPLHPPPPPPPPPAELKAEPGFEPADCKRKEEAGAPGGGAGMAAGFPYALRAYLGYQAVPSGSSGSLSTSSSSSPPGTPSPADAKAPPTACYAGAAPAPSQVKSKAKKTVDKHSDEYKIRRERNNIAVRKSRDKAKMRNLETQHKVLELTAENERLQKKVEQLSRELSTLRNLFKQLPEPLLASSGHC
Sequence of Hepatocyte nuclear factor 3-beta (Homo sapiens) (Q9Y261 whole entry, looked up): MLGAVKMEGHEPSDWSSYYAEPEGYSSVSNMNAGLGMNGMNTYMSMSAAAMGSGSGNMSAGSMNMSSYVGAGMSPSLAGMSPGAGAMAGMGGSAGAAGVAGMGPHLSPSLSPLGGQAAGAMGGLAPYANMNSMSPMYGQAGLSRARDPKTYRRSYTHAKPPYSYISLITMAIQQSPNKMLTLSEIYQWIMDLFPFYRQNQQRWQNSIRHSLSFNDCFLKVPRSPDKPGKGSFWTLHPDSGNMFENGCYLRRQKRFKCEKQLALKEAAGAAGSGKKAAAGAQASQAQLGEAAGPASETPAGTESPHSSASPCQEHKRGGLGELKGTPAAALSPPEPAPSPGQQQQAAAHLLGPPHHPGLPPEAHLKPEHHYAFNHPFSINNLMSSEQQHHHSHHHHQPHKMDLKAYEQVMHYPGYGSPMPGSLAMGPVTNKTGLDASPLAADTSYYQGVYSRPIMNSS
Sequence of Transcription factor E2F1 (Homo sapiens) (Q01094 whole entry, looked up): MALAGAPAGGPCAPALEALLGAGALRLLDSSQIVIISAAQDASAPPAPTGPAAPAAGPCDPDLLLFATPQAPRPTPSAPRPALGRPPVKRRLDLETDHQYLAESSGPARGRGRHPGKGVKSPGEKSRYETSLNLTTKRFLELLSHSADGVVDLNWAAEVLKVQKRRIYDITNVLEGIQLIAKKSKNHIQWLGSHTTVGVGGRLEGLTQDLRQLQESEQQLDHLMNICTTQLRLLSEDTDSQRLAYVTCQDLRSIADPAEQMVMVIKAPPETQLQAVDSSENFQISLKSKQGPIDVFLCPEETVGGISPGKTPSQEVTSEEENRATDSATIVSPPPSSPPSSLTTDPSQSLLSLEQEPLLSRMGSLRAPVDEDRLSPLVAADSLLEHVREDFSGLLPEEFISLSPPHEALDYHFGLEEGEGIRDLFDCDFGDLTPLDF
Sequence of Aryl hydrocarbon receptor (Homo sapiens) (P35869 whole entry, looked up): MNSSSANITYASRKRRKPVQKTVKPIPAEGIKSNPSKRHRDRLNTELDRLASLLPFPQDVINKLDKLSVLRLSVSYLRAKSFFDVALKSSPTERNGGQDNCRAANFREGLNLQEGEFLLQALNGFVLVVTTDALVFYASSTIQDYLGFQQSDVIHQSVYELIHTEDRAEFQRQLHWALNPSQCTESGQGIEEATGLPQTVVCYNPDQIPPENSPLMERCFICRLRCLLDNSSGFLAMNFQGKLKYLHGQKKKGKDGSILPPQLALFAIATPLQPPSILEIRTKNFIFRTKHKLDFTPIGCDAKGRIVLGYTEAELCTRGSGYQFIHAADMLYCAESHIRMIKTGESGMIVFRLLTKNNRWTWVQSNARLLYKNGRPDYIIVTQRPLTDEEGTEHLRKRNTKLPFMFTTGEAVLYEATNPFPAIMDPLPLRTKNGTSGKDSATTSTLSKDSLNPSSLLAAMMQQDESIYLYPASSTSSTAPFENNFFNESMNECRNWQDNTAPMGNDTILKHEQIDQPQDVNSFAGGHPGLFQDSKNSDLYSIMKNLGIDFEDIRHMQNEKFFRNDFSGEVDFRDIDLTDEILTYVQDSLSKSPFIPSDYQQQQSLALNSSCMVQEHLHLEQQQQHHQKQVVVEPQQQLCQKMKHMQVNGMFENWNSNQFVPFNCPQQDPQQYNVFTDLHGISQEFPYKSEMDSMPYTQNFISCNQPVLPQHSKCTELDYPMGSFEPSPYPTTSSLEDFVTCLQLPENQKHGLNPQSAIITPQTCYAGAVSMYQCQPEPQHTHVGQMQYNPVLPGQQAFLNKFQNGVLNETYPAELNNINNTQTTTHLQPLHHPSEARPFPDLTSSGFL

SMILES: C=CC(=O)OCCCCCCCC(C)C
- outcome [1]: inactive
- AC50 [2]: 77.2 µM (active)
- AC50 [3]: 63.1 µM (active)
- outcome [4]: inactive
- AC50 [5]: 160 µM (active)
- outcome [6]: inactive
- outcome [7]: inactive
- outcome [8]: inactive
- AC50 [9]: 70.5 µM (active)
- outcome [10]: inactive
- AC50 [11]: 157 µM (active)
- outcome [12]: inactive
- outcome [13]: inactive
- outcome [14]: inactive
- AC50 [15]: 100 µM (active)
- outcome [16]: inactive
- outcome [17]: inactive
- outcome [18]: inactive
- outcome [19]: inactive

SMILES: CCCCCCCCCCCCC
- outcome [1]: inactive
- outcome [2]: inactive
- outcome [3]: inactive
- outcome [4]: inactive
- outcome [5]: inactive
- outcome [6]: inactive
- outcome [7]: inactive
- outcome [8]: inactive
- outcome [9]: inactive
- outcome [10]: inactive
- outcome [11]: inactive
- outcome [13]: inactive
- outcome [14]: inactive
- outcome [15]: inactive
- outcome [16]: inactive
- outcome [17]: inactive
- outcome [18]: inactive
- outcome [19]: inactive

SMILES: CCCCC(C=O)CC (centres undefined)
- outcome [1]: inactive
- outcome [2]: inactive
- outcome [3]: inactive
- outcome [4]: inactive
- outcome [6]: inactive
- outcome [7]: inactive
- outcome [20]: inactive
- outcome [8]: inactive
- outcome [9]: inactive
- outcome [10]: inactive
- outcome [11]: inactive
- outcome [12]: inactive
- outcome [13]: inactive
- outcome [14]: inactive
- outcome [15]: inactive
- outcome [17]: inactive
- outcome [18]: inactive
- outcome [19]: inactive

SMILES: CCCCC1C(=O)N(c2ccccc2)N(c2ccccc2)C1=O
- outcome [1]: inactive
- outcome [2]: inactive
- outcome [3]: inactive
- outcome [4]: inactive
- outcome [6]: inactive
- outcome [7]: inactive
- outcome [20]: inactive
- outcome [8]: inactive
- outcome [9]: inactive
- outcome [10]: inactive
- outcome [11]: inactive
- outcome [12]: inactive
- outcome [13]: inactive
- outcome [14]: inactive
- outcome [15]: inactive
- outcome [17]: inactive
- outcome [18]: inactive
- outcome [19]: inactive

SMILES: C=Cc1ccc(OC(C)=O)cc1
- outcome [1]: inactive
- outcome [2]: inactive
- outcome [3]: inactive
- AC50 [4]: 13.1 µM (active)
- outcome [5]: inactive
- outcome [6]: inactive
- outcome [7]: inactive
- outcome [8]: inactive
- outcome [9]: inactive
- outcome [10]: inactive
- outcome [11]: inactive
- outcome [12]: inactive
- outcome [14]: inactive
- AC50 [15]: 35.9 µM (active)
- outcome [16]: inactive
- outcome [17]: inactive
- outcome [18]: inactive
- outcome [19]: inactive

SMILES: CC(C)(C)N
- outcome [1]: inactive
- outcome [2]: inactive
- outcome [3]: inactive
- outcome [4]: inactive
- outcome [6]: inactive
- outcome [7]: inactive
- outcome [20]: inactive
- outcome [8]: inactive
- outcome [9]: inactive
- outcome [10]: inactive
- outcome [11]: inactive
- outcome [12]: inactive
- outcome [13]: inactive
- outcome [14]: inactive
- outcome [15]: inactive
- outcome [16]: inactive
- outcome [17]: inactive
- outcome [18]: inactive
- outcome [19]: inactive

SMILES: c1ccc2c(c1)[nH]c1ccccc12
- outcome [1]: inactive
- outcome [2]: inactive
- outcome [3]: inactive
- outcome [4]: inactive
- outcome [5]: inactive
- AC50 [6]: 18 µM (active)
- outcome [7]: inactive
- outcome [8]: inactive
- outcome [9]: inactive
- outcome [10]: inactive
- outcome [11]: inactive
- outcome [13]: inactive
- outcome [14]: inactive
- outcome [15]: inactive
- outcome [16]: inactive
- outcome [18]: inactive
- outcome [19]: inactive

SMILES: CCOC(=O)c1ccccc1C
- outcome [1]: inactive
- outcome [2]: inactive
- outcome [3]: inactive
- outcome [4]: inactive
- outcome [5]: inactive
- outcome [6]: inactive
- outcome [7]: inactive
- outcome [8]: inactive
- outcome [9]: inactive
- outcome [10]: inactive
- outcome [11]: inactive
- outcome [12]: inactive
- outcome [13]: inactive
- outcome [14]: inactive
- outcome [16]: inactive
- outcome [17]: inactive
- outcome [18]: inactive
